The source of these data is PubChem BioAssay (EPA / NIEHS).

Molecules are shown by their SMILES. Values joined by “and” are separate entries in the source; they are usually repeats but may differ in a detail not shown here. Identical values can stand only once. More than one record can exist for a structure, and the calls need not agree. Active and inactive are the calls of the source. Rule for the calls: active = hit-call score of the fitted dose curve at least 0.9, where 1 is the maximum; inactive = score below 0.9.

Read-out in assay [1]: Interleukin-6 (IL6), IL6 (gene 3569)
Description: BSK_CASM3C_IL6: BioMAP Diversity Plus: CASM3C Assay for Interleukin-6 (IL6) Biomarker Activity for (AID 2283040). To be noted: primary human coronary artery smooth muscle cells; actives raise or lower the signal.

Read-out in assay [2]: Tissue plasminogen activator (tPA), PLAT (gene 5327)
Description: BSK_BE3C_tPA: BioMAP Diversity Plus: BE3C Assay for Tissue plasminogen activator (tPA) Biomarker Activity (AID 2283041).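 For outcome: tPA level quantified by ELISA one day after compound addition.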 To be noted: primary human bronchial epithelial cells; actives raise or lower the signal. In short, it runs like this: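 Using human lung primary bronchial epithelial cells, tPA was measured by ELISA 24 h after dosing; data fitted relative to DMSO.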

Read-out in assay [3]: Interleukin-8 (IL8), CXCL8 (gene 3576)
Description: BSK_CASM3C_IL8: BioMAP Diversity Plus: CASM3C Assay for Interleukin-8 (IL8) Biomarker Activity (AID 2283042).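 Note: IL-8 protein level quantified by ELISA.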 To be noted: primary human coronary artery smooth muscle cells; actives raise or lower the signal.

Read-out in assay [4]: Human Leukocyte Antigen - DR isotype (HLADR), HLA-DRA (gene 3122)
Description: BSK_CASM3C_HLADR: BioMAP Diversity Plus: CASM3C Assay for Human Leukocyte Antigen - DR isotype (HLADR) Biomarker Activity (AID 2283043).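 Note: cell-surface HLA-DR protein level quantified by ELISA.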 To be noted: primary human coronary artery smooth muscle cells; actives raise or lower the signal.

Read-out in assay [5]: Macrophage colony-stimulating factor (MCSF), CSF1 (gene 1435)
Description: BSK_CASM3C_MCSF: BioMAP Diversity Plus: CASM3C Assay for Macrophage colony-stimulating factor (MCSF) Biomarker Activity (AID 2283044).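 Note: M-CSF protein amount quantified by ELISA after 24 h exposure.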 To be noted: primary human coronary artery smooth muscle cells; actives raise or lower the signal.

Read-out in assay [6]: Low-density lipoprotein receptor (LDLR), LDLR (gene 3949)
Description: BSK_CASM3C_LDLR: BioMAP Diversity Plus: CASM3C Assay for Low-density lipoprotein receptor (LDLR) Biomarker Activity (AID 2283045).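 Note: LDLR protein level on the cell surface quantified by ELISA.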 To be noted: primary human coronary artery smooth muscle cells; actives raise or lower the signal.

Read-out in assay [7]: Monocyte Chemoattractant Protein-1 (MCP1), CCL2 (gene 6347)
Description: BSK_CASM3C_MCP1: BioMAP Diversity Plus: CASM3C Assay for Monocyte Chemoattractant Protein-1 (MCP1) Biomarker Activity (AID 2283046).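 Note: MCP-1 level quantified by ELISA 24 h after dosing.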 To be noted: primary human coronary artery smooth muscle cells; actives raise or lower the signal.

A short description of assay [8]: BSK_CASM3C_Proliferation: Cell Proliferation Assessment in the BioMAP Diversity Plus: CASM3C Assay (AID 2283047).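 Note: sulforhodamine B total protein stain as relative cell number at 560 nm; sub-confluent cells exposed 48 h before staining; fitted both ways against DMSO so gain or loss of cell number.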 To be noted: primary human coronary artery smooth muscle cells.
Read-out in assay [9]: Monokine induced gamma interferon (MIG), CXCL9 (gene 4283)
Description: BSK_CASM3C_MIG: BioMAP Diversity Plus: CASM3C Assay for Monokine induced gamma interferon (MIG) Biomarker Activity (AID 2283048).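 Note: MIG protein level measured by ELISA.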 To be noted: primary human coronary artery smooth muscle cells; actives raise or lower the signal.

Read-out in assay [10]: serum amyloid A (SAA), SAA1 (gene 6288)
Description: BSK_CASM3C_SAA: BioMAP Diversity Plus: CASM3C Assay for serum amyloid A (SAA) Biomarker Activity (AID 2283049).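 Note: SAA protein level quantified by ELISA.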 To be noted: primary human coronary artery smooth muscle cells; actives raise or lower the signal.

Assay [11] is described as follows: BSK_CASM3C_SRB: Viability Assessment in the BioMAP Diversity Plus: CASM3C Assay (AID 2283050).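 Note: total protein by SRB staining as cytotoxicity measure in parallel cultures; cells exposed to compound for 24 h.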 To be noted: primary human coronary artery smooth muscle cells.
Read-out in assay [12]: Thrombomodulin, THBD (gene 7056)
Description: BSK_CASM3C_Thrombomodulin: BioMAP Diversity Plus: CASM3C Assay for Thrombomodulin Biomarker Activity (AID 2283051).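 Note: thrombomodulin protein level measured by ELISA 24 h after dosing.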 To be noted: primary human coronary artery smooth muscle cells; actives raise or lower the signal.

Read-out in assay [13]: Tissue Factor, F3 (gene 2152)
Description: BSK_CASM3C_TissueFactor: BioMAP Diversity Plus: CASM3C Assay for Tissue Factor Biomarker Activity (AID 2283052).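 Note: cell surface tissue factor protein level read by ELISA.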 To be noted: primary human coronary artery smooth muscle cells; actives raise or lower the signal.

Read-out in assay [14]: Interferon-gamma inducible Protein 10 (IP10), CXCL10 (gene 3627)
Description: BSK_hDFCGF_IP10: BioMAP Diversity Plus: hDFCGF Assay for Interferon-gamma inducible Protein 10 (IP10) Biomarker Activity (AID 2283053). To be noted: primary human foreskin fibroblasts; actives raise or lower the signal. In short, it runs like this: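 Chemical-treated human skin fibroblasts (primary) were sampled at 24 h for IP-10 by ELISA. Both increases and decreases relative to DMSO were scored.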

Read-out in assay [15]: Urokinase-type plasminogen activator receptor (uPAR), PLAUR (gene 5329)
Description: BSK_CASM3C_uPAR: BioMAP Diversity Plus: CASM3C Assay for Urokinase-type plasminogen activator receptor (uPAR) Biomarker Activity (AID 2283054).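 Note: cell-surface uPAR protein level quantified by ELISA.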 To be noted: primary human coronary artery smooth muscle cells; actives raise or lower the signal.

Read-out in assay [16]: Vascular cell adhesion molecule 1 (VCAM1), VCAM1 (gene 7412)
Description: BSK_CASM3C_VCAM1: BioMAP Diversity Plus: CASM3C Assay for Vascular cell adhesion molecule 1 (VCAM1) Biomarker Activity (AID 2283055).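 Note: VCAM-1 protein level quantified by ELISA on the cells.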 To be noted: primary human coronary artery smooth muscle cells; actives raise or lower the signal.

Read-out in assay [17]: Collagen III, COL3A1 (gene 1281)
Description: BSK_hDFCGF_CollagenIII: BioMAP Diversity Plus: hDFCGF Assay for Collagen III Biomarker Activity (AID 2283056). To be noted: primary human foreskin fibroblasts; actives raise or lower the signal. The method in brief: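 Cells: human foreskin fibroblasts, primary. Dosing followed by 24 h incubation, then ELISA for collagen III. Both increases and decreases scored relative to DMSO.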

Read-out in assay [18]: Epidermal growth factor receptor (EGFR), EGFR (gene 1956)
Description: BSK_hDFCGF_EGFR: BioMAP Diversity Plus: hDFCGF Assay for Epidermal growth factor receptor (EGFR) Biomarker Activity (AID 2283057). To be noted: primary human foreskin fibroblasts; actives raise or lower the signal. The method in brief:
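Cell-based multiplexed assay in primary human foreskin fibroblasts. EGFR is read by ELISA 24 h after treatment and compared with DMSO controls.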

Read-out in assay [19]: Interleukin-8 (IL8), CXCL8 (gene 3576)
Description: BSK_hDFCGF_IL8: BioMAP Diversity Plus: hDFCGF Assay for Interleukin-8 (IL8) Biomarker Activity (AID 2283058). To be noted: primary human foreskin fibroblasts; actives raise or lower the signal. The method in brief: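 IL-8 levels from compound-treated primary human fibroblasts were read by ELISA at 24 h, with DMSO serving as baseline for bidirectional fitting.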

Assay [20] can be described thus: BSK_hDFCGF_Proliferation: Cell Proliferation Assessment in the BioMAP Diversity Plus: hDFCGF Assay (AID 2283059).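 Note: curves fitted for both rise and fall of signal versus DMSO baseline.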 To be noted: primary human foreskin fibroblasts. In short, it runs like this:
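Total protein read at 560 nm after 0.1% SRB staining of TCA-fixed human skin fibroblasts, […]. Activity is fitted in both directions relative to DMSO as baseline.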

In general, AC50 refers to the midpoint of the concentration-response curve, whichever way the signal moves.

In the case of `C=CC(F)(F)C(F)(F)C(F)(F)C(F)(F)C(F)(F)C(F)(F)C(F)(F)C(F)(F)F`, the outcome in assay [1], in [2], in [3], in assay [4], in [5] and in [6] was inactive. Moreover, the outcome in assay [7], in assay [8], in assay [9], in assay [10], in [11] and in assay [12] was inactive. The outcome in assay [13], in assay [14], in assay [15], in assay [16], in assay [17] and in [18] was inactive. In addition, the outcome in assay [19] and in assay [20] was inactive. For the same compound, in assay [18], the AC50 was 270 nM (active).
On to `FC(F)(F)C(F)(F)C(F)(F)C(F)(F)C(F)(F)C(F)(F)CCS`, for which the result in assay [1], in [2], in [3], in [4], in [5] and in assay [6] was inactive. Besides, the outcome in assay [7], in assay [8], in assay [9], in [10], in assay [11] and in assay [12] was inactive. The outcome in assay [13], in [14], in assay [15], in assay [16], in assay [17] and in assay [18] was inactive. In addition, the result in [19] and in assay [20] was inactive.
On to `CCO[Si](CCC(F)(F)C(F)(F)C(F)(F)C(F)(F)C(F)(F)C(F)(F)F)(OCC)OCC`, for which the outcome in assay [1], in assay [2], in [3], in [4], in assay [5] and in [6] was inactive. Further, the result in assay [7], in assay [8], in assay [9], in assay [10], in assay [11] and in assay [12] was inactive. In addition, the outcome in [13], in assay [14], in assay [15], in assay [16], in assay [17] and in [18] was inactive. Besides, the result in [19] and in [20] was inactive. The AC50 in assay [13] was 1.58 µM (active).
In the case of `C=C(C)C(=O)OCC(F)(F)C(F)(F)C(F)(F)C(F)(F)C(F)(F)C(F)(F)C(F)(F)F`, the result in assay [1], in assay [2], in [3], in assay [4], in [5] and in [6] was inactive. In addition, the outcome in [7], in assay [8], in assay [9], in assay [10], in assay [11] and in assay [12] was inactive. Further, the outcome in assay [13], in assay [14], in assay [15], in assay [16], in assay [17] and in assay [18] was inactive. In addition, the result in [19] and in [20] was inactive.
`O=C(Cl)C(F)(F)C(F)(F)C(F)(F)C(F)(F)C(F)(F)C(F)(F)C(F)(F)C(F)(F)F`: the outcome in [1], in assay [2], in [3], in assay [4], in assay [5] and in assay [6] was inactive. In addition, the result in assay [7], in assay [8], in assay [9], in assay [10], in assay [11] and in assay [12] was inactive. Also, the result in assay [13], in [15], in assay [16], in [17], in assay [18] and in assay [19] was inactive. The half-maximal activity concentration (AC50) was 27.5 µM (active) and 22.8 µM (active) in [2]; 24.8 µM (active) and 36.7 µM (active) and 32.9 µM (active) in assay [14]; 30 µM (active) in assay [16]; 6.36 µM (active) and 13.7 µM (active) in assay [18]; 49.7 µM (active) and 49.4 µM (active) and 49.5 µM (active) in assay [20].
As for `Cc1ccc(S(=O)(=O)OCC(F)(F)C(F)(F)C(F)(F)C(F)(F)C(F)(F)C(F)F)cc1`, the outcome in assay [1], in assay [2], in assay [3], in [4], in assay [5] and in assay [6] was inactive. Also, the outcome in [7], in assay [8], in assay [9], in assay [10], in [11] and in assay [12] was inactive. Besides, the result in assay [13], in [14], in assay [15], in assay [16], in assay [17] and in assay [18] was inactive. The outcome in [19] and in [20] was inactive.
